Data on 49 molecules can be found in PubChem BioAssay AID720711 (National Center for Advancing Translational Sciences (NCATS), 2013).

About 290 (0.081%) of roughly 360,000 compounds were called active. The entries come from a sample that favours actives as a whole. Entries that show only a call come without a potency. Unmarked numbers belong to inactive results. Calls follow the shape of the dose curve; as a rule, active = well fitted activation curve with a large enough effect; inconclusive = small, poorly fitted or top-dose-only effect; inactive = no such curve, though single readings can be large or run the other way.
Potency is read from the fitted curve at half-maximal effect.

The target in the assay is Rap guanine nucleotide exchange factor 4 (Homo sapiens) (UniProt Q8WZA2). Nature of the assay: qHTS for Agonist of cAMP-regulated guanine nucleotide exchange factor 4 (EPAC2): primary screen. Also: nearly all actives have a fitted effect of over 50% in size. Conditions: biochemical qHTS; Potency: EPAC2 activation; series mostly up to 154 µM. From the text: In multi-cellular eukaryotic organisms, the effects of cAMP are transduced by two ubiquitously-expressed intracellular cAMP receptors, the classic protein kinase A/cAMP-dependent protein kinase (PKA/cAPK) and the more recently discovered exchange protein directly activated by cAMP/cAMP-regulated guanine nucleotide exchange factor (EPAC/cAMP-GEF). Both PKA and EPAC are ubiquitously expressed in all tissues, and an increase in intracellular cAMP levels will lead to the activation of both PKA and EPAC. Therefore, careful dissections of the individual role and relative contribution of EPAC and PKA within the overall cAMP signaling in various model systems are critical for further elucidating the mechanism of cAMP signaling. To date no EPAC-specific antagonists and agonist, as well as isoform-specific agonists have been reported, and developing EPAC-specific pharmacological probes to determine the physiological functions that EPAC play in the overall cAMP-mediated signaling remains a major challenge within the research field. Furthermore, identified regulators of EPAC may lead to new mechanism-based therapeutic strategies specifically targeting the EPAC / cAMP-signaling components as EPAC has been implicated to play important roles in major human pathological conditions such as diabetes, heart disease, and cancer.
Rap guanine nucleotide exchange factor 4 (Homo sapiens), sequence (Q8WZA2 whole entry, looked up): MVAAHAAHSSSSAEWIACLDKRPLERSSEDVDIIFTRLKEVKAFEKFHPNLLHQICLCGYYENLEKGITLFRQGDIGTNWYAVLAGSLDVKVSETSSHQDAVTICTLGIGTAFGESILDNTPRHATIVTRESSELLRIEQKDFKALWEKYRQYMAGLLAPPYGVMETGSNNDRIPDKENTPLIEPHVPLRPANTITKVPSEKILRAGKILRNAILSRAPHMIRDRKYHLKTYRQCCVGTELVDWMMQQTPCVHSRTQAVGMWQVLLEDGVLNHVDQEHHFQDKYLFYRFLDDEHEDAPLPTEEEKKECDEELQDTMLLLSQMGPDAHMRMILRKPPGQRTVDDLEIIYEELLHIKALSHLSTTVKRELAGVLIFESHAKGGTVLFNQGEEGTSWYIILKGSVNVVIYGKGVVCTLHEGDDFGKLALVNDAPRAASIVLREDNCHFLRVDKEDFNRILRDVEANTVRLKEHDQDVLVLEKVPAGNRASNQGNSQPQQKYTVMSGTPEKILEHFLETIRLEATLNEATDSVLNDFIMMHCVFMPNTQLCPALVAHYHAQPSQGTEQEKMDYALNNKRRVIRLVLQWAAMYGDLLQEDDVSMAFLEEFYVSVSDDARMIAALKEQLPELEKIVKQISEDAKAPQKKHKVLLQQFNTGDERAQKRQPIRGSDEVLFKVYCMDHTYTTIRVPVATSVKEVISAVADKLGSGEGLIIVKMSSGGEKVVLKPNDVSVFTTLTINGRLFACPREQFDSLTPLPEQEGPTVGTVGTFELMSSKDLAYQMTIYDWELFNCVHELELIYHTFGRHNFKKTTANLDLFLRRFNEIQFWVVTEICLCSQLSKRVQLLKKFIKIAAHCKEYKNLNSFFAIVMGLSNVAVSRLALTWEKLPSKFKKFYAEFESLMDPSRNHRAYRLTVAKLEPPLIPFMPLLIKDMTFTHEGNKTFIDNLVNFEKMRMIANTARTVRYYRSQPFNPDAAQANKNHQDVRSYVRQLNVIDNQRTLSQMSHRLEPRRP
This qHTS will be used to screen the Molecular Libraries Small Molecule Repository (MLSMR) as a concentration-titration series using the NCGC unique quantitative screening (qHTS) platform to find activators for EPAC2. In addition, this assay will also be used as a counterscreen for the EPAC1 qHTS. This fluorescent based assay is developed and validated for EPAC2 that measures exchange using EPAC effector Rap1 complex with BODIPY-GDP, a GDP analog with a tethered fluorophores. Activators are identified by monitoring the change in fluorescence signal as the exchanged free BODIPY-GDP has a reduced fluorescence compared to Rap1-bound BODIPY-GDP. […] in signal (activation) is the desired outcome for the EPAC2 agonist while no activity in this assay is desired for the EPAC1 agonist counterscreen.
[1] de Rooij, J., Zwartkruis, F. J., Verheijen, M. H., Cool, R. H., Nijman, S. M., Wittinghofer, A., and Bos, J.L. (1998) Nature 396, 474-477
[2] Kawasaki, H., Springett, G. M., Mochizuki, N., Toki, S., Nakaya, M., Matsuda, M., Housman, D. E., and Graybiel, A. M. (1998) Science 282, 2275-2279
NIH Chemical Genomics Center [NCGC]
NIH Molecular Libraries Probe Centers Network [MLPCN]
Assay Submitter (PI): Xiaodong Cheng, The University of Texas, Medical Branch
Briefly, three uL of reagents (100 nM EPAC2, 250 nM RAP1B-BODIPY-GDP, 50 uM GDP) were dispensed into a 1536-well Greiner black solid-bottom medium binding assay plate. Controls and test compounds (23 nL) were transferred to the plate via a Kalypsys pin tool equipped with a 1536-pin array. The plates were centrifuged at 1,000 rpm for 15 seconds followed by 5 minute incubation at room temperature. The assay plates were read at 5 minute intervals for 30 minutes in the ViewLux plate reader using 480nm excitation and 540nm emission filters. The results were normalized to the agonist positive control of 6.5 mM cAMP.
A general note: In qHTS, concentration-response curves come from the screen itself.
On to `CC(C)(C)NC(=O)Cn1c(SCC(=O)Nc2nccs2)nc2ccccc21`, for which the Potency entry is “inactive”.
With `O=C1[C@H]2[C@@H](c3ccc(C(F)(F)F)cc3)N[C@]3(CCCN(Cc4ccc(Cl)cc4)C3=O)[C@H]2C(=O)N1Cc1ccccc1`, the Potency result was “inactive”.
Take `O=C(CCc1ccccc1)Nc1ccnn1C1CCN(Cc2ccc(OCCO)cc2)CC1`: the Potency entry was “inactive”.
As for `CC(Oc1ccc(Br)cc1)C(=O)NCC(c1ccco1)N1CCCCC1` (centres undefined), the entry is “inactive”; as for `O=S(=O)(NCc1ccccc1Cl)c1cnc[nH]1`, “inactive”; as for `Cc1cccc(-c2c(NC(=O)c3ccco3)oc3ccc(Cl)cc3c2=O)c1`, “inactive”.
For `O=C(O)C1OC(C(=O)O)C2C1C(F)(F)C2(F)F` (centres undefined) the value was “inactive”; for `COc1ccc(NC(=O)N(C)C[C@H]2Oc3ncc(C#C[C@@H](C)O)cc3C(=O)N([C@H](C)CO)C[C@H]2C)cc1`, “inactive”.
For `O=CN1CCN(C(=O)c2ccc(Br)o2)CC1` the value was “inactive”.
In the case of `Cn1c(=O)c2c(nc(N3CCCCCC3)n2CC(O)COc2ccc(Cl)cc2)n(C)c1=O` (centres undefined), the Potency entry was “inactive”.
For `CCN(Cc1ccccc1)S(=O)(=O)c1cc(C(=O)O)ccc1OC` the value was “inactive”.
For `O=C(NCCCN1CCCCC1)C1CCCN(c2ncnc3c2nc2n3CCCCC2)C1` (centres undefined) the value was “inactive”; for `Cc1ccc2c(CC(=O)NCc3cccs3)coc2c1`, “inactive”; for `O=C1C=C(c2ccnc3cc(Cl)ccc23)C[C@@H](c2ccc3c(c2)OCO3)C1`, “inactive”.
For `CCOC(=O)c1ccccc1NC(=O)c1c(N)n(C)c(=O)[nH]c1=O` the value was “inactive”; for `Cc1oc(C)c(C(=O)NCCCC(=O)O)c1C(=O)NCCCC(=O)O`, “inactive”; for `COc1ccc(CNC(=O)C[C@H]2C[C@H](C(=O)N3CCOCC3)[C@@]3(CCC4CCCC4)c4[nH]c5ccc(Cl)cc5c4CCN3C2=O)cc1OC`, “inactive”.
Take `COc1cc(-c2nnn(CC(=O)NCc3ccccc3)n2)cc(OC)c1OC`: the Potency result is “inactive”.
For `O=C(Nc1ccc2c(c1)C(=O)OC2)Nc1cccc2ccccc12` the value was “inactive”; for `CC(C)(C)[C@H]1C=C(C(=O)NCc2ccccc2)O[C@@H](OCc2ccc(CO)cc2)C1`, “inactive”; for `Cc1sc2ncn(CC(=O)NCCCC(=O)N3CCN(c4ccccc4F)CC3)c(=O)c2c1C`, “inactive”.
For `CSCc1cc(N(C)C)nc(SCc2ccc(Cl)cc2Cl)n1` the value was “inactive”; for `CCOC(=O)c1cnn(Cc2ccccc2Cl)c1N`, “inactive”.
For `CCO[C@@H]1OC(C(=O)NC2CC2)=C[C@H](C)[C@H]1CCCO` the value was “inactive”; for `CN(CCNC(=O)c1cc2c(-c3ccccc3F)nn(C)c2s1)C1CCCCC1`, “inactive”.
As to `Cc1ccc(C(CNC(=O)Nc2ccccc2)N2CCN(C)CC2)cc1` (centres undefined), the Potency result is “inactive”.
As for `CCc1nn(CCCC(=O)NCc2ccc(C)cc2)c(=O)c2cc3occc3n12`, the entry is “inactive”; as for `CCc1nc2sc3c(Cl)ncnc3c2c2c1CCCC2`, “inactive”.
For the molecule `CCCCCCc1cc2cc(-c3nnc(-c4ccccc4)o3)c(=O)oc2cc1O`, the Potency was 44.7 µM (active).
Regarding `NC(=O)c1ccccc1N=Cc1ccc2ccccc2c1`, the Potency result was “inactive”.
On to `CCN(C(=O)C1CCCN(c2nc(-c3ccc(OC)cc3)no2)C1)c1ccc(OC)cc1` (centres undefined), for which the Potency result is “inactive”.
As for `COc1ccc(C)c(Cn2c(-c3nonc3N)nc3ccccc32)c1`, the entry is “inactive”.
As to `CC12c3ccccc3C(c3ccccc31)C1C(=O)N(Cc3cccnc3)C(=O)C12` (centres undefined), the Potency entry is “inactive”.
For `Cc1cc(C)c2oc(C(=O)Nc3ccc(S(=O)(=O)Nc4nccc(C)n4)cc3)cc(=O)c2c1` the value was “inactive”; for `Cc1nc(N)sc1-c1ccccc1`, “inactive”.
As for `COc1ccc(NC(=O)CN(C)S(=O)(=O)c2ccccc2)cc1OC`, the entry is “inactive”; as for `O=C(c1ccccc1)C(Cn1cncn1)C(Sc1ccccc1)c1ccccc1` (centres undefined), “inactive”.
As for `CCCCN1C(=O)C(CC(=O)NC(c2ccccc2)c2ccccc2)CC(C(=O)N2CCOCC2)=C1C` (centres undefined), the entry is “inactive”; as for `COc1ccc(-c2onc3ccc(C(C)=O)cc23)cc1`, 50.1 µM (active).
On to `CC1(C)CN(CCc2ccccc2)C(=O)[C@H]1CC(=O)Nc1ccc(Br)cc1`, for which the Potency entry is “inactive”.
For `CCCCCC(=O)N1CCN(S(=O)(=O)c2ccc3c(c2)OCCCO3)CC1` the value was “inactive”; for `CC1CCC(CN2CCN=C2N(C)C)CC1` (centres undefined), “inactive”; for `COC(C(=O)NCc1ccccc1C)c1ccccc1` (centres undefined), “inactive”.
For `CCc1cccc(OC2OC(CO)C(O)C(O)C2NC(C)=O)c1` (centres undefined) the value was “inactive”.
As for `CN(C)NC(=O)c1csnc1-c1c(Cl)cccc1Cl`, the entry is “inactive”.
For the molecule `CCCOc1ccc(Cc2c(Cl)nc(SC)nc2NC)cc1`, the Potency entry was “inactive”.
For `Cn1ccs/c1=N\S(=O)(=O)c1ccc(C(C)(C)C)cc1` the value was “inactive”; for `COc1ccc(N2C(=O)NC(NS(=O)(=O)c3ccc(Cl)cc3)(C(F)(F)F)C2=O)cc1` (centres undefined), “inactive”; for `c1ccc(C[C@H]2CNCCN2CCC23CC4CC(CC(C4)C2)C3)cc1`, “inactive”.
